Assay results from PubChem BioAssay (EPA / NIEHS).
Results filed as inconclusive are left out. Active and inactive are the calls of the source. How the source made its calls: active means hit-call score of the fitted dose curve at least 0.9, where 1 is the maximum; inconclusive means response in the unintended direction; inactive means score below 0.9.

What was measured:
[1] = target: Cellular tumor antigen p53 (Homo sapiens) (UniProt P04637); assay: TOX21_p53_BLA_p2_ratio: Tox21 HCT-116 p53 Agonism Beta-lactamase Assay, Ratio, Phase 2 (AID 2283592)
Sequence of Cellular tumor antigen p53 (Homo sapiens) (P04637 whole entry, looked up): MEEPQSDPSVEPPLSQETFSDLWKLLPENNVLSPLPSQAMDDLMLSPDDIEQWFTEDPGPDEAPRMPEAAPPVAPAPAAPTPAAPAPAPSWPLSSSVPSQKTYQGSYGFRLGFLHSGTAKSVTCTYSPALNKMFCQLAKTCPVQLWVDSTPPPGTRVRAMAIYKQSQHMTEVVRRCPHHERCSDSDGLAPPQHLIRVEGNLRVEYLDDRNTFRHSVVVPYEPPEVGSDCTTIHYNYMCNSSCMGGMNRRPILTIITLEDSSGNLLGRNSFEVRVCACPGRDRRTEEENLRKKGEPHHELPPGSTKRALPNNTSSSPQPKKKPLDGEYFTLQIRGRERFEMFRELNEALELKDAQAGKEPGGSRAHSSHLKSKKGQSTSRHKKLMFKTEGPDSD
How it was run: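 HCT116 cells carrying a p53-responsive beta-lactamase reporter were plated, incubated 5 h at 37C, then dosed with compounds in DMSO (217-fold dilution) for 16 h. CCF4-AM substrate was added for 2 h at room temperature; the 460/530 nm emission ratio gave gain-of-signal activity relative to DMSO.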

[2] = target: Cellular tumor antigen p53 (Homo sapiens) (UniProt P04637); assay: TOX21_p53_BLA_p3_ratio: Tox21 HCT-116 p53 Agonism Beta-lactamase Assay, Ratio, Phase 3 (AID 2283596)
How it was run: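 HCT116 p53-bla cells (4000/well) given compound in DMSO (217-fold dilution) after 5 h, incubated 16 h at 37C. CCF4-AM substrate 2 h at room temperature; 460/530 nm emission ratio, gain fitted against DMSO.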

[3] = TOX21_p53_BLA_p4_viability: Viability Assessment in the Tox21 HCT-116 p53 Agonism Beta-lactamase Assay, Phase 4 (AID 2283597);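 further: hits lower the luminescence signal meaning cytotoxicity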
How it was run: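 HCT116 p53-bla cells (4000/well) rested 5 h at 37C, then received compounds in DMSO (217-fold dilution) for 16 h at 37C, 5% CO2. CellTiter-Glo was added after the CCF4-AM read, and luminescence was read after 30 min at room temperature.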

[4] = target: Cellular tumor antigen p53 (Homo sapiens) (UniProt P04637); assay: TOX21_p53_BLA_p5_ratio: Tox21 HCT-116 p53 Agonism Beta-lactamase Assay, Ratio, Phase 5 (AID 2283599)
How it was run: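 HCT-116 p53-bla cells (4000/well) plated 5 h, dosed with compound (217-fold DMSO dilution) for 16 h at 37 C; CCF4-AM substrate 2 h at room temperature. Activity is the 460/530 nm emission ratio (405 nm excitation), fitted in gain-of-signal direction versus DMSO.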

[5] = TOX21_p53_BLA_p5_viability: Viability Assessment in the Tox21 HCT-116 p53 Agonism Beta-lactamase Assay, Phase 5 (AID 2283600)
How it was run: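 Cells were plated at 4000/well, rested 5 h at 37C, then given compounds in DMSO (217-fold dilution) for 16 h at 37C, 5% CO2. Following the CCF4-AM beta-lactamase read, CellTiter-Glo was added and luminescence was read after 30 min at room temperature.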

Measured: outcome

CCCCCCI
inactive: all assays above
